# In all, about 3,000 compounds went through this assay and about 1,600 (53%) were called active. Roughly 10% stayed inconclusive and do not appear here.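 Rule for the calls: active = Flux at 10 µM at least 3 SD below or above vehicle control mean in one or both replicates; inconclusive = no clear call, values can overlap the other calls; inactive = the rest.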 So high a share suggests a set chosen from earlier hits. These entries were drawn from the full list.
# Biological target: ATP-sensitive inward rectifier potassium channel 1 (Homo sapiens) (UniProt P48048)
# Test: ROMK channel modulator hit retest, confirmation, cell-based, thallium flux, duplicate, resupplied hits (AID 1917)
# Settings: fluorescence ratio, at 10 µM, stronger effect = lower value
# ATP-sensitive inward rectifier potassium channel 1 (Homo sapiens), sequence (P48048 whole entry, looked up): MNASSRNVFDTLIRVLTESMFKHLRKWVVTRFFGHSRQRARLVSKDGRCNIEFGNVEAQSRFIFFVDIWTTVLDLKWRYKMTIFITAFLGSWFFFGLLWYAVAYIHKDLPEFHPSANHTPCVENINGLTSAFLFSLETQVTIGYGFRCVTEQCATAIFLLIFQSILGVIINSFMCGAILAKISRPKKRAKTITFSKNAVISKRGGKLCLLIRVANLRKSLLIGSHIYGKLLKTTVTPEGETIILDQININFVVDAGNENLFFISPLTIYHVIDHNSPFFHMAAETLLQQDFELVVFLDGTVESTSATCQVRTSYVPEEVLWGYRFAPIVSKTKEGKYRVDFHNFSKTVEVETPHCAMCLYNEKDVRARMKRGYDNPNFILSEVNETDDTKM
row,SMILES,normalized thallium flux (F/F0 slope)
1,CCCCCCCCCCCCn1ccc(=N)cc1,0.0386 (active)
2,Clc1ccc2nc3c(c(-c4ccccc4)c2c1)CNCC3,0.0588 (active)
3,CC1(C)Cc2c(C#N)c(N3CCNCC3)nc(-c3ccco3)c2CS1,0.0568 (active)
4,NC(=O)Nc1cccc(C(F)(F)F)c1,0.0825 (inactive)
5,Cc1nc2ccccn2c1P(=S)(N1CCCCC1)N1CCCCC1,0.0668 (active)
6,Cc1cc(C=C2C(=O)NC(=O)NC2=O)c(C)n1-c1ccncc1,0.0636 (active)
7,COc1ccccc1N=Nc1c(O)[nH]c(=S)[nH]c1=O,0.0657 (active)
8,N#Cc1ccc(Cn2cc(C(=O)c3ccco3)c3ccccc32)cc1,0.0753 (inactive)
